SMILES strings stand for the structures. This is part of a sample that, as a whole, favours compounds with a hit. Of some 83,000 tested, about 20% had one in any assay.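 Cells were grown in 96-well plates and exposed to the test compound at a single concentration for 48 hours; results are reported as percent growth, with values below 10 considered active.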 A number with no mark means an inactive call. Active and inactive are the calls of the source.

The test system of the assay is M14 melanoma. Nature of the assay: NCI-60 one-dose screen, 48 h (100 = growth as untreated, 0 = no growth, -100 = all killed). The following applies: 10 µM.
On to `COCCOC(=O)c1ccc(C(C)C)cc1`, for which the growth was 93.2%.
As for `CCCC(C)OCC(=O)O` (stereo not drawn), the growth was 106%.
In the case of `O=c1[nH][nH]c(=O)c2cc([N+](=O)[O-])ccc12` it was 99.9%.
In the case of `CCCCCCCCO`, the growth was 105%.
In the case of `Cn1cnc2nc(Cl)nc(Cl)c21` it was -15.6% (active); in that of `OCC(O)C(O)C(O)C(O)/C=N/O` (stereo not drawn), 94.7%; in that of `O=C(O)COCC(=O)O`, 111%.
`Cc1ccc(S(=O)(=O)O)c(C)c1`: the growth was 101%.
With `NC(=S)N/N=C/c1ccc(N)cc1`, the growth was 98.4%.
For `CC1CC(O)C2C3(C)CCCC2(COC3=O)C12CCC1(CCOC1=O)O2` (stereo not drawn) the value was 96.8%; for `CCOc1ccc(Br)cc1/C=N\N=C\c1cc(Br)ccc1OCC`, 98.6%; for `S=C1CCCCCN1`, 105%.
For `CC1CCCCN1C(=S)Nc1ccc(S(=O)(=O)N2CCCCC2)cc1` (stereo not drawn) the value was 89.2%; for `COc1cc(C2c3cc4c(cc3C3OC(=O)C2C3CO)OCO4)cc(OC)c1OC` (stereo not drawn), 12.1%; for `CCCCOC(=O)c1ccc(C(C)C)cc1`, 96.5%.
In the case of `NCCCN` it was 112%.
For `O=C(O)CCCC(=O)O`, the growth is 106%.
With `COc1ccc(-c2cc3c(nn2)-c2ccccc2C3=O)cc1`, the growth is 42.9%.

Values taken from PubChem BioAssay (NCI).
